# Assay outcomes as filed in PubChem BioAssay.
# Most compounds without a hit are left out; they make up all but 3.5% or so of the library.
# Anthrax LF inh2 – inhibitors of Bacillus anthracis lethal factor protease; inhibition, % at 10 µM; AID 588501; actives 0.12% (n = 360,000); multiplex microsphere protease cleavage assay, LF; P15917; also: plate controls were buffer without enzyme for full effect and enzyme alone for no effect
# Target sequence (P15917 whole entry, looked up): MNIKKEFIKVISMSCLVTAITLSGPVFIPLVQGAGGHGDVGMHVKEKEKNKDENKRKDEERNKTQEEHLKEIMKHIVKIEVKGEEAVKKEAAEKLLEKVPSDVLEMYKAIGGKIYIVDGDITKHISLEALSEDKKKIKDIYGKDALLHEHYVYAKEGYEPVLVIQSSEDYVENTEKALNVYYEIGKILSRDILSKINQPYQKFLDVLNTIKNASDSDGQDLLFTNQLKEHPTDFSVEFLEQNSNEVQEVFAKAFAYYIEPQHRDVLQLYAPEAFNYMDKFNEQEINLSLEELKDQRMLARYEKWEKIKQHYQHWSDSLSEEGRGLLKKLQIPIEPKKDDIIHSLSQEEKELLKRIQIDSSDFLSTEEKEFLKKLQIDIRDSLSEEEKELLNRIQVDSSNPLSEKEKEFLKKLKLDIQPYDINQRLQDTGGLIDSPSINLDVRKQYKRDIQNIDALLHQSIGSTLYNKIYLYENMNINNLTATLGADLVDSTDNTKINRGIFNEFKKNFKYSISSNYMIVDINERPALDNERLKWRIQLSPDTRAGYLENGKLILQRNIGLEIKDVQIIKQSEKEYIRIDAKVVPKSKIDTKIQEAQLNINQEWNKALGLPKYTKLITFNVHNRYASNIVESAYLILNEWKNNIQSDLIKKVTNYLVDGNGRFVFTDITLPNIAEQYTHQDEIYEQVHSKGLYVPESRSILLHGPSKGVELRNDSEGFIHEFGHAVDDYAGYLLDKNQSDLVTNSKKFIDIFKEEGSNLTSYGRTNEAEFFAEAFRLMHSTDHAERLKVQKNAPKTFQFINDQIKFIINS
# Bead autofluor – counter-screen for toxin protease inhibitors: compound fluorescence. fluorescence intensity (test concentration not listed). actives 3.1% (n = 360,000). compound autofluorescence counterscreen, microsphere flow cytometry; active compounds read high; in the data active = fluorescence intensity above about 16000; inconclusive = no clear call, values can overlap the other calls
# BoNT-F LC inh – BoNT F light chain protease inhibition; AID 588497; inhibition, % at 10 µM; Multiplex microsphere protease cleavage assay, flow cytometry; actives 0.22% (n = 360,000); in the data active = inhibition above about 35%, passing the limit was not always enough; inconclusive = no clear call, values can overlap the other calls; also: plate controls were buffer without enzyme for full effect and enzyme alone for no effect
# BoNT A protease – BoNT A light chain protease inhibition | multiplex microsphere protease substrate cleavage, flow cytometry | inhibition, % at 10 µM | actives 0.17% (n = 360,000); also: plate controls were buffer without enzyme for full effect and enzyme alone for no effect
# Starred values were filed as active, the others as inactive; ? = inconclusive. Rule as the data show it, unless noted: active = inhibition above about 30%; inconclusive = no clear call, values can overlap the other calls; inactive = below that.
SMILES,Anthrax LF inh2,Bead autofluor,BoNT-F LC inh,BoNT A protease
O=C(NCc1ccc(F)cc1)N[C@@H](Cc1ccccc1)C(=O)O,-1.4,22456*,1.9,1.5
O=C(NCCN1CCOCC1)C1CCC(=O)N1Cc1ccc(F)cc1 (stereo unspecified),-0.5,24197*,-3.8,-1.4
CN1CCN(C2=C(Cl)C(=O)c3ccccc3C2=O)CC1,-30.2,3199,-43.3,-0.2
COCCN1CCn2c(nc3cc(NC(=O)Cn4nc(C)c5ccccc5c4=O)ccc32)C1,-5.2,4333,?,1.4
CCn1c(C(=O)NCCCN2CCc3ccccc3C2)cc2sccc21,-1.5,24380*,-3.4,-1.1
O=C(COc1ccc(F)cc1)Nc1nnc(-c2ccncc2)s1,-4.5,18059*,-8.4,-3.2
Cc1cccc(Nc2nc(C)cc(C)c2C#N)c1,-6.9,4028,?,-0.7
O=C(NCCCn1ccnc1)c1cc2c(s1)CCCCC2,0.1,25451*,-8.8,-5.4
CC(C)(C)c1ccc(CC(=O)N2CCC2(C)C(=O)NCc2cccc3ccccc23)cc1 (stereo unspecified),1.1,2815,-6.0,0.2
CCN(CC)C(=O)c1ccc(NC(=O)Cn2nc(C)c3ccccc3c2=O)cc1,-3.7,22310*,3.0,?
COc1ccc(C2CC(C(F)(F)F)n3nc(CO)c(Cl)c3N2)cc1OC (stereo unspecified),-1.3,16477*,-2.5,-0.5
COCCCn1cc(CN2CC(N3CCN(Cc4ccccc4F)CC3)CS2(=O)=O)nn1 (stereo unspecified),1.5,5072,2.7,0.2
O=C(O)/C=C1\NC(=O)c2ccccc21,1.4,4999,-22.0,-0.8
O=C(O)c1cccc(NC(=O)c2ccc(N3C(=O)c4ccc(C(=O)Nc5cccc(C(=O)O)c5)cc4C3=O)cc2)c1,-3.7,4355,-4.2,-1.1
CC1=CC(C)(C)Nc2ccc(OC(=O)CCN3C(=O)c4ccccc4C3=O)cc21,-4.3,2940,-6.3,-1.4
O=S(=O)(Cc1ccccc1)N1CCN(C/C=C/c2ccccc2)CC1,-0.9,25473*,-8.5,-4.7
Cc1cccc(-c2nnc3sc(-c4ccccc4C)nn23)c1,-3.9,16434*,-4.1,-1.3
CCOC(=O)c1c(NC(C)=O)sc2c1CCC(C=O)=C2Sc1ccccc1,41.3*,7887,39.6*,50.0*
O=S(=O)(c1ccccc1)c1ncc(C(F)(F)F)cc1Cl,-3.6,3638,-4.3,0.4
CC(C)CC(=O)NC(Nc1ccccc1F)C(Cl)(Cl)Cl (stereo unspecified),-7.0,3128,0.2,-0.8
CCC(C)[C@H](NC(=O)NCc1ccco1)C(=O)OC (stereo partly specified),-4.9,3239,?,-4.6
O=C(O)C(c1ccccc1)N1C(=O)/C(=C\c2ccc(-c3ccc(Br)cc3)o2)SC1=S (stereo unspecified),23.9,4524,13.0,65.2*
COC(=O)c1c(NC(C)=O)sc2c1CCCC2,-9.8,4342,-32.3,-1.6
CCOc1cc(NC(=O)CC(C)C)c(OCC)cc1NC(=O)CCn1nnc2ccccc21,-2.4,21013*,-5.3,-1.9
CC(=O)Nc1ccc(NC(=O)C(F)(F)F)cc1,-1.0,22771*,-1.0,?
SMILES,Anthrax LF inh2,Bead autofluor,BoNT-F LC inh,BoNT A protease
c1ccc(-n2ncc3c(N4CCCCC4)ncnc32)cc1,15.0,5347,7.4,7.6
Nc1cc(=O)[nH]c(=O)n1-c1cccc(F)c1,-1.5,2155,-4.2,0.3
COc1cc(/C=C2\SC(=S)N(C(C(=O)O)c3ccccc3)C2=O)cc(OC)c1OC (stereo unspecified),0.1,2516,2.4,2.2
CN1CCN(c2nc3c(c(=O)[nH]c(=O)n3C)n2CCCSc2ncccn2)CC1,-1.1,22784*,0.2,0.6
COc1cccc(-c2cc(C(=O)N3CCN(c4ncccn4)CC3)c3ccccc3n2)c1,1.5,3136,-1.2,0.1
CC(=O)CSc1nc2ccc(Nc3nc(N4CCOCC4)nc(N4CCOCC4)n3)cc2s1,0.2,16232*,1.5,0.4
O=C(c1ccccc1F)N1CCN(c2ccccc2)CC1,3.0,19300*,1.1,1.7
CCn1c(C(=O)NCc2ccccn2)cc2sccc21,-0.1,17121*,-6.9,-2.5
Nc1nc(CN2CCN(Cc3ccccc3)CC2)nc(Nc2ccccc2)n1,0.2,19782*,9.0,7.0
CCOC(=O)CCCCCC(=O)Nc1ccc2c(c1)C(=O)N([C@H](C)CO)C[C@H](C)[C@@H](CN(C)C(=O)Nc1ccccc1)OCCCC[C@@H](C)O2,-6.3,2976,1.2,-0.2
O=C(c1c(F)c(F)c(F)c(F)c1F)N1CCN(c2cccc(C(F)(F)F)c2)CC1,3.5,9355,-2.8,0.1
CCOC(=O)N1CCN(C(=O)CN(C2CCCCC2)S(=O)(=O)c2ccc(Cl)cc2)CC1,-0.7,22589*,1.2,1.3
O=C(CSc1nc2ccccc2[nH]1)N1CCN(c2ccccc2)CC1,-4.4,9319,-1.0,-0.3
O=C(CN1C(=O)CC(c2ccco2)Sc2ccccc21)NCC1CCCO1 (stereo unspecified),-7.5,23515*,0.5,?
CCN1CCC2(CC1)NC(CO)(CO)CO2,-0.1,2750,0.4,0.1
COc1cc(CNCCN(C)C)c(Br)cc1OCC(=O)NCc1ccccc1,-5.6,6743,-5.6,0.5
Cc1ccccc1C(=O)Oc1ccc(Br)cc1C(=S)N1CCCC1,-1.8,22492*,-1.7,?
CCOC(=O)[C@]12CCC=C1N(Cc1ccco1)C(=O)[C@H](CC(=O)NCCc1ccccc1OC)C2,-8.2,6199,5.8,0.3
CC(C)C(=O)NC(Nc1ccccc1F)C(Cl)(Cl)Cl (stereo unspecified),2.0,21522*,6.0,4.5
CC(C)Oc1cc(F)ccc1-c1cc(C(=O)NCCc2ccncc2)[nH]n1,-1.5,3011,-1.1,-0.3
Cc1ccc(NC(=O)C(C)NS(=O)(=O)c2ccc(F)cc2)cc1C (stereo unspecified),-1.7,2522,0.4,0.2
COc1ccc2nc(NC(=S)N(C)C)sc2c1,-0.6,23623*,-4.4,-2.8
Cc1cc(N2C(=O)[C@@H]3[C@H](C2=O)[C@@H]2C[C@H]3C(Br)C2Br)no1 (stereo partly specified),9.2,3435,?,-4.1
CSc1ncccc1C(=O)NCc1nnc2ccccn12,-13.6,2936,-3.5,0.6
O=C(COC(=O)CCC(=O)c1ccc(F)cc1)NCc1ccco1,-4.5,4231,2.5,0.1
CC(=O)Nc1nnc(SCc2cc(=O)c(OC(=O)c3ccccc3)co2)s1,10.3,4975,2.7,22.3
CCOc1ccc(C(CCc2ccccc2)NC(=O)c2ccccc2)cc1OCC (stereo unspecified),1.9,21649*,5.2,?
CC1=CC(C)(C)Nc2ccc(OS(=O)(=O)c3ccc(C)cc3)cc21,-0.2,17799*,4.2,5.3
CSc1nnc(-c2nnc(SC)n2-c2ccccc2)n1-c1ccccc1,-1.2,16237*,0.0,0.0
